About 83,000 compounds went through this panel and 20% of them were active in at least one assay; those are over-represented in the sample as a whole.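 The endpoint reported here, percent growth, reads 100 for growth as untreated, 0 for no net growth and -100 for all cells dead.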 Unmarked numbers belong to inactive results. Activity calls are given as the source filed them. The calls were made as follows: active = growth percent below 10; inactive = the rest.
The molecules below were run on MDA-MB-468 breast (assay: NCI-60 one-dose screen, 48 h (100 = growth as untreated, 0 = no growth, -100 = all killed)). Settings: 10 µM unless noted.
For `COC(=O)c1cc2c(n1Cc1ccccc1)-c1oncc1CCC2`, the growth was 63.5%.
Molecule `CCCCCCN(CCCCCC)CC(O)c1cccc2ccc(Cl)cc12` (stereo not given) has a growth of 87.6%.
With `N#C/C(=C\c1ccc2c(c1)OCO2)n1nnc2ccccc21` the growth was -1.9% (active).
With `CCn1c(C)nc([N+](=O)[O-])c1Sc1nc(N)nc2nc[nH]c12` the growth was -11.2% (active).
With `CC/C=C\C[C@H](O)C/C=C1/C(=O)C=C[C@@H]1C/C=C\CCCC(=O)NC` the growth was -47.4% (active).
With `Cc1c2c(cc3c1[nH]c1ccccc13)C=NCC2` the growth was 80.2%.
`COc1ccc(NC(=O)CSc2nnc(-c3ccc4nc(-c5ccccc5)[nH]c4c3)o2)cc1` was tested, and the growth was 95.5%.
In the case of `Cc1cc(=O)n(-c2ccc(F)cc2)[nH]1`, the growth is reported as 113%.
For `CS(=O)(=O)N(c1cc(-c2ccc3ncnc(Nc4cccc(Cl)c4)c3c2)cnc1Cl)S(C)(=O)=O`, the growth was -42.1% (active).
In the case of `N=C1c2nc3n(c2C(=O)c2nc4n(c21)CCCC4)CCCC3`, the growth is reported as 68.1%.
In the case of `Cc1ccc(S(=O)(=O)NC(CCC(=O)Nc2ccccc2)C(=O)Nc2ccccc2)cc1` (stereo not given), the growth is reported as -20.6% (active).
`CCCCCCCCCCCCC1CCCC(C)C1` (stereo not given) was tested, and the growth was 111%.
In the case of `COc1ccccc1-c1nc2ccc3[nH]ncc3c2c2c1CCCC2`, the growth is reported as 47.4%.
With `COc1cc(CNC(=O)CCCC/C=C/C(C)C)ccc1OCc1cn(-c2ccc(C(F)(F)F)cc2)nn1` the growth was 84.8%.
`NCCSSC/C=C\CSSCCN` was tested, and the growth was 94.6%.
For `COc1ccc(/C=C/C(=O)Nc2ncnc3nc[nH]c23)cc1`, the growth was 95.3%.
`O=C(O)c1cn(C2CC2)c2cc(N3CCN(C(=O)CN4C(=O)CSC4=O)CC3)c(F)cc2c1=O` showed a growth of 96.4%.
Work on `COc1c(Br)cc(C(c2cc(Br)c(OC)c(Br)c2)c2ccccc2C(=O)O)cc1Br` yielded a growth of 100%.
`COc1cc(C(=O)c2cnc(-c3cccc4[nH]ccc34)[nH]2)cc(OC)c1OC` was tested, and the growth was -2.51% (active).
In the case of `COc1ccc([C@@H]2[C@@H](O)C(=O)N2c2cc(OC)c(OC)c(OC)c2)cc1F`, the growth is reported as -3.08% (active).
Molecule `NN=C(c1ccc(Cl)cc1)c1ccc(Cl)cc1` has a growth of 111%.
`CNC(=O)c1c(NC(=O)c2ccc(F)cc2F)sc2c1CCC(=O)C2` was tested, and the growth was -15.5% (active).
`CCCn1nc(-c2ccccc2)c2c(-c3ccccc3)onc2c1=O` gave a growth of 43.6%.
With `CCc1ccccc1-n1c(-c2ccc(Cl)cc2)cc(-c2ccc(OC)cc2)c(C#N)c1=O` the growth was 104%.
With `C=C1C(=O)O[C@H]2[C@H]1CC/C(CNC(=O)/C=C/c1ccc(Br)cc1)=C\CC[C@@]1(C)O[C@@H]21` the growth was -58.5% (active).
`COc1nc2ccc(C)cc2cc1-c1nc2c(cnn2-c2ccc(Br)cc2)c(=O)[nH]1` was tested, and the growth was 29.5%.
`COc1ccc(C2C3=C(COC3=O)N(CCO)c3cc4c(cc32)OCO4)cc1OC` (stereo not given) was tested, and the growth was 8.1% (active).
`c1cc(-c2nnc(SSc3ncnc4nc[nH]c34)o2)ccn1` was tested, and the growth was -9.07% (active).
`COc1ccc(/C=N/NC(=O)c2ccc(S(C)(=O)=O)cc2)cc1OC` was tested, and the growth was 100%.
For `Fc1cnccc1-c1nc2ccc3[nH]ncc3c2c2c1CCCC2`, the growth was 1.78% (active).
For `Nc1nc(-c2cc3c(cc2Cl)NC(=O)/C3=C/c2ccccc2)cs1`, the growth was 33.7%.
For `CO[C@H]1CC(O[C@@H]2/C(C)=C/C[C@@H]3C[C@@H](C[C@]4(CC[C@H](C)[C@@H](C5CCCCC5)O4)O3)OC(=O)[C@@H]3C=C(C)/C(=N/O)[C@H]4OC/C(=C\C=C\[C@@H]2C)[C@]43O)O[C@@H](C)C1O` (stereo not given in full), the growth was -87% (active).
`OC(CCCCCCCCC(O)CN1CCc2ccccc2C1)CN1CCc2ccccc2C1` (stereo not given) was tested, and the growth was 127%.
For `COCCCOc1cc(C[C@@H](C[C@H](N)[C@@H](O)C[C@H](C(=O)NCC(C)(C)C(N)=O)C(C)C)C(C)C)ccc1OC`, the growth was 101%.
`Cc1nn(-c2nc3ccccc3[nH]2)c2c1C(c1ccc(O)cc1)CC(=O)N2` (stereo not given) showed a growth of 92.8%.
With `NCC(=O)CCC(=O)O` the growth was 100%.
In the case of `COc1ccc(-c2c(-c3ccccc3)noc2N)cc1OC`, the growth is reported as 85.7%.
For `O=C(Nn1c2c(sc1=NCc1ccccc1)C(=O)c1ccccc1C2=O)c1cc2ccc1CCc1ccc(cc1)CC2`, the growth was 80%.
`CC1(C)N=C(N)N=C(N)N1c1cccc(CCc2ccccc2)c1` gave a growth of 16.6%.
`CCCC(=O)NC(c1ccc2c(c1)OCO2)c1cc(Cl)c2cccnc2c1O` (stereo not given) was tested, and the growth was 7.89% (active).
